JMJD2A Tudor: blocks the human JMJD2A Tudor domain. AlphaScreen JMJD2A-Tudor / H3K4me3 peptide binding. O75164. 390,000 compounds, 4.4% hits. Potency, µM (top dose mostly 114 µM), for inactives: at the highest dose activity change, negative = inhibition, actives largely listed as inhibitors; also: potency is read from the fitted curve at half-maximal effect; % is scaled to controls: 0 for no effect and ±100 for the full control effect; nearly all actives have a fitted effect of over 50% in size
PI5P4Ka inh: PI5P4K alpha (human) kinase inhibition | max response, % | PI5P4Kalpha enzyme, ADP-Glo luminescence, 60 min; stronger effect = lower value | 330,000 compounds, 1.2% hits; active = max response of -50% or lower; inconclusive = between -30% and -50%; inactive = -30% or higher; also: value at the top dose of about 77 µM; % is scaled to controls: 0 for no effect and ±100 for the full control effect
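ADP-Glo luminescence end-point after a 60 min room-temperature kinase reaction. PI5P4Kalpha and substrate in HEPES pH 7.4 buffer with EGTA, 0.1% CHAPS and 5% DMSO; ATP at 5 microM final.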
HP1b chromo inh: blocks HP1-beta chromodomain binding to methylated histone tails | 390,000 compounds, 0.56% hits | AlphaScreen HP1-beta / biotin-H3K9me3 peptide binding | Potency, µM (doses to about 114 µM), for inactives: top-dose activity change, negative = inhibition, actives largely listed as inhibitors | P83916 | AID 540317; also: potency is read from the fitted curve at half-maximal effect; nearly all actives have a fitted effect of over 70% in size
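Compound inhibition of the preformed complex between 50 nM HP1-beta and 50 nM biotinylated H3K9me3 peptide was read by AlphaScreen. Buffer was PBS pH 7.4 with 0.01% Tween-20. Incubations ran 30 min at room temperature, with 10 ug/mL donor/acceptor beads.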
BAZ2B inh: blocks human BAZ2B; AlphaScreen BAZ2B-H3K14Ac peptide displacement; Potency, µM (titrated, usually from 114 µM), for inactives: top-dose activity change, negative = inhibition, hits mostly inhibitors; 360,000 compounds, 4.4% hits; also: potency is read from the fitted curve at half-maximal effect; % is scaled to controls: 0 for no effect and ±100 for the full control effect; nearly all actives have a fitted effect of over 60% in size
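Protein-peptide AlphaScreen: BAZ2B 50 nM, b-H3K14Ac 50 nM, 1x PBS pH 7.4 + 0.01% Tween-20. Preincubation 30 min RT; cpd 30 min RT (top 110 uM); beads 20 min RT, light-protected.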
PLK1 PBD block: blocks phosphopeptide binding to human PLK1 polo-box domain. P53350. Plk1 PBD binding of FITC phosphopeptide, fluorescence polarization. Potency, µM, without a hit: max response, negative = inhibition, usual class: inhibitors. 360,000 compounds, 2.8% hits. AID 720504; also: potency is read from the fitted curve at half-maximal effect; series mostly up to about 57 µM; % is scaled to controls: 0 for no effect and ±100 for the full control effect; nearly all actives have a fitted effect of over 65% in size
Target sequence (P53350 whole entry, looked up, the tested form may be a part): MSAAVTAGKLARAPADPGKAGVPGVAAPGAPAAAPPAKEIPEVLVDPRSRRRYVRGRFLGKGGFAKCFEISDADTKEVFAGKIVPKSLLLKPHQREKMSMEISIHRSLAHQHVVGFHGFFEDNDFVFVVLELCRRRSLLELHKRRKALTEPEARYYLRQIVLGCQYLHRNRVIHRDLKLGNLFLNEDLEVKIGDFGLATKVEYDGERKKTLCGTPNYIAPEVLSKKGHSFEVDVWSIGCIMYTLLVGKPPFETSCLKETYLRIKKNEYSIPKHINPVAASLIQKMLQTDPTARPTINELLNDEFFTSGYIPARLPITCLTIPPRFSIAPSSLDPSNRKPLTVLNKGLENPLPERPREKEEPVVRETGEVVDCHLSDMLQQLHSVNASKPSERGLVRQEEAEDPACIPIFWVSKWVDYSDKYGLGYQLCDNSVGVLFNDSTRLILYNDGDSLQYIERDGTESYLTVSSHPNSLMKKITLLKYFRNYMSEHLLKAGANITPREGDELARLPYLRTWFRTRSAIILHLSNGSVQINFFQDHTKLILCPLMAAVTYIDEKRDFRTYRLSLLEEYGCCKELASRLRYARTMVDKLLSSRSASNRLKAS
G9a block: blocks human histone lysine methyltransferase G9a. Q96KQ7. 350,000 compounds, 8.8% hits. Potency, µM (titrated, usually from 102 µM), for the others: at the highest dose activity, negative = inhibition, most hits filed as inhibitors. AID 504332. G9a H3K9 monomethylation, AlphaScreen, 2 h; also: potency is read from the fitted curve at half-maximal effect; % is scaled to controls: 0 for no effect and ±100 for the full control effect; nearly all actives have a fitted effect of over 75% in size
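Chemiluminescent proximity detection of H3K9 monomethylation, read after 10 min bead incubation in the dark. Reaction: 20 nM G9a, 500 nM biotin-H3K9 peptide, 20 uM SAM cofactor, 2 h, room temperature, following 15 min enzyme-compound preincubation.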
An asterisk follows results filed as active; ? = inconclusive; · = no result given; [ ] = dose if it differs, or a comment. Compounds with a hit are over-represented: about 12% of the library has one in this group of screens. Unless noted, calls follow the shape of the dose curve; as a rule, active = well fitted curve in the direction sought with a large enough effect; inconclusive = small, poorly fitted or top-dose-only effect, or another doubt; inactive = no such curve, though single readings can be large; an effect the other way counts as inactive or inconclusive.

SMILES	JMJD2A Tudor	PI5P4Ka inh	HP1b chromo inh	BAZ2B inh	PLK1 PBD block	G9a block
NC(Cc1ccc(F)cc1)c1csc(NC(=O)NC(c2ccccc2)c2ccccc2)n1 (centres undefined)	·	?	·	·	5%	·
Clc1ccc(CSc2ncnc3nc[nH]c23)cc1	-12%	0	44%	-11%	-5%	?
COc1ccccc1OC[C@H](O)COC(N)=O	·	·	·	·	·	29%[21.5 µM]
COc1ccc(OCC2c3cc(OC)c(OC)cc3CCN2C(=O)COc2ccc(Cl)cc2Cl)cc1 (centres undefined)	-36%	·	7%	-24%	·	-32%[59 µM]
Cc1ccccc1NC(=O)CN1C(=O)CSc2ccc(S(=O)(=O)N3CCCCC3)cc21	?	-3	2%	-6%	21µM*	7%[59 µM]
CCCn1c2ccccc2c2cnn(CC(=O)NCCc3ccc(C)cc3)c(=O)c21	-18%	·	11%	6%	·	12%[59 µM]
CCCCn1c2c(c(=O)n(C)c1=O)C(CC(=O)OCC(=O)Nc1cccc(C(F)(F)F)c1)C(=O)N2 (centres undefined)	-17%	-5	28%	-4%	-12%	32µM*
COc1ccc(/C=C(\NC(=O)c2ccc(C)cc2)C(=O)NCCCn2ccnc2)cc1OC	-29%	-8	-11%	50µM*	-7%	6%
COCCNC(=S)N1CCN(c2nc(-c3ccc(F)cc3)cs2)CC1	-35%	1	1%	?	-13%	50µM*
CCOC(=O)c1ccc(S(=O)(=O)N2CCN(c3ccccn3)CC2)cc1	-1%	6	34%	-6%	0%	?
COCCn1c(-c2ccc(OC)cc2)cnc1SCC(=O)Nc1cc(C)on1	-18%	-2	24%	-11%	-10%	79µM*
Cc1c(Br)cc(C(=O)NCc2ccco2)c(C)c1C	-35%	?	8%	56µM*	-22%	?
NCc1ccccc1Sc1ccccc1CO	·	·	·	·	·	-28%[12.7 µM]
COc1ccccc1/C=c1\sc2nc(-c3ccccc3OC)nn2c1=O	-13%	9	17%	-26%	-10%	·
O=C(COC(=O)C1CCN(c2ccc(C(F)(F)F)cn2)CC1)Nc1ccc(Cl)cc1	1%	0	52%	8%	-7%	7%[0.501 µM]
Cn1ccc(/C=N/N=C2/NC(=O)CS2)n1	-1%	2	39%	-20%	1%	10µM*
Cc1ccc(-c2cc(-c3ccc(F)cc3)c(C#N)c(N)n2)o1	40µM*	-67*	16%	-26%	?	8.9µM*
CN1CCN(C(=S)c2cn(Cc3ccccc3F)c3ccccc23)CC1	?	8	2%	?	4%	40µM*
Cc1cccc2c1N(C)C(=O)C2=O	-2%[11.4 µM]	14	-4%	1%	?	-18%
CCOc1cc(C(=S)N2CCCCC2)ccc1OS(=O)(=O)c1ccc(Br)cc1	-15%	·	15%	4%	-2%	-16%[59 µM]
C=CCn1c(N)c(C(=O)NCC2CCCO2)sc1=S (centres undefined)	5%[11.4 µM]	-2	-21%	1%	30µM*	1%[12.7 µM]
CCCCn1c(NC(=O)c2ccccc2Cl)c(C#N)c2nc3ccccc3nc21	19%	-4	74%	43%	27µM*	33%[59 µM]
CC(C)Oc1ccc(CN2CCc3nc(Nc4ccc5c(c4)OCCO5)ncc3C2)cc1	32µM*	·	-17%	32µM*	·	-26%[12.7 µM]
CCN(CC)C(=O)c1[nH]cnc1C(=O)N[C@@H](C)c1ccccc1	-18%	0	28%	?	-3%	-3%[0.501 µM]
Cc1ccccc1N(C)C1=N[S+](=O)([O-])c2ccccc21	-20%	·	·	·	·	·
CCOc1ccc(-c2ccc(/C=C3/C(=N)N4C=CSC4=NC3=O)o2)c([N+](=O)[O-])c1	?	-10	-12%	-2%	-4%	?
O=C(O)c1cc(-c2ccc(/C=c3\sc4nc5ccc(Br)cc5n4c3=O)o2)ccc1Cl	·	·	·	18µM*	·	0.79µM*
